Shown is part of a subset that was picked to be rich in hits.
KDM5B inhibitor = inhibitors of human KDM5B histone demethylase; Q9UGL1; KDM5B demethylase, FDH-coupled NADH fluorescence (FDH is formaldehyde dehydrogenase); Potency, µM (top dose mostly 57.7 µM), actives largely listed as inhibitors; 220,000 tested, 2.6% active; active means well fitted inhibition curve with a large enough effect; further: 0% is about no effect; nearly all actives have a fitted effect of over 70% in size
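Inhibition is measured as reduced NADH fluorescence generation from FDH coupling to formaldehyde release. Truncated KDM5BΔAP at 200 nM final acts on H3K4me3 peptide (12.5 µM in substrate mix) in pH 7.5 HEPES buffer with Tween-20, 30 min, room temperature.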
Numbers without * were called inactive; i = inactive. Potency means the concentration at half of the fitted maximal effect.

SMILES | KDM5B inhibitor
CC(=O)N1C[C@@H]2CCCN3CCC[C@@H]([C@H]23)[C@H]1CCCC(=O)N1CCN(c2ccccc2)CC1 | i
O=C(C1CCN(c2nc3ccccc3o2)CC1)N1CCOCC1 | i
CN1C[C@@H]2CC[C@H](CC1=O)N2C(=O)c1cnn2cc(CCO)cnc12 | 32µM*
COc1cccc(-c2cc3c(=O)n(CCNC(=O)c4cc(C)cc(C)c4)ccn3n2)c1 | 32µM*
CS(=O)(=O)N1CCCC(C(=O)NCC2CCN(Cc3ccc(F)cc3)CC2)CCNC(=O)CC1 (centres undefined) | i
Cc1cc(C)n(-c2ccc(C(=O)OCC(=O)NC3CCC(C)CC3)cc2)n1 (centres undefined) | i
CCc1cccc2c(C(=O)COC(=O)c3cccs3)c[nH]c12 | i
COc1ccc(CNC(=O)c2nc3nc(-c4ccccc4)c(Cl)cc3n2C)cc1OC | 35µM*
COC(=O)CCNc1ccccc1 | i
O=C(NCCCn1ccnc1)c1c(F)cccc1F | i
Cc1ccc(-n2c(C3CCN(C(=O)Cc4ccc(F)cc4)CC3)n[nH]c2=O)cc1 | i
CCN(CC)S(=O)(=O)c1ccc(C(=O)Nc2ccccc2OC(F)F)cc1 | i
O=C(N[C@H]1C[C@H]2C(=O)NC[C@@H](CCC(=O)N3CCN(c4ccccn4)CC3)N2C1)c1ccccc1 | 25µM*
O=C(/C=C/c1ccc(F)cc1)N(C1CCCCC1)C1CCCCC1 | i
O=c1c2nc(Nc3cccnc3)ccc2ncn1Cc1ccccc1 | i
COc1ccc(CN(C(=O)c2cc(=O)c3ccc(C)cc3o2)C2CCS(=O)(=O)C2)cc1OC (centres undefined) | i
C=CCN1C(=O)S/C(=C\c2cn(CC(=O)OCC)c3ccccc23)C1=O | i
COCc1cc(NCCSCc2ccccc2C)ncn1 | i
CN(Cc1ccccc1)c1ncnc2c1CCN(C(=O)C1CCC1)CC2 | i
CCN1CCN(Cc2cc3ccc(C)cc3nc2-c2ccc(OC)c(OC)c2)CC1 | i
C[S+](=O)([O-])N1Cc2ccccc2CC12CN(C(=O)c1ccccc1F)C2 | i
COCc1nnc2n1CCC(NC(=O)c1cc(C3CC3)[nH]n1)CC2 (centres undefined) | i
O=C(CC1CCCC1)Nc1cnc(-c2cccnc2)nc1 | i
CNC(=O)c1ccc2c(c1)C1(CCN(CC3CC3)C1)CN2Cc1ccccc1 (centres undefined) | 35µM*
Cc1cc2c(c(=O)n(-c3ccc(F)cc3)c(=O)n2CC(=O)Nc2cc(F)ccc2F)n1C | i
SMILES | KDM5B inhibitor
N#Cc1ccccc1-c1ccc(COc2ccccc2C(N)=O)cc1 | i
CC1=C(C)CC(C(=O)N2CCc3ccccc3C2)C(C(=O)O)C1 (centres undefined) | i
CN(CC1CCOC1)C(=O)c1ccc(F)c(F)c1 (centres undefined) | i
Cc1nc(-c2ccc(Cl)cc2)n(Cc2ccc(F)cc2F)c(=O)c1CCO | i
Cn1cc(-c2cn(C)c(=O)n3cc(COc4ccccc4)nc23)cn1 | i
COc1cccc(C(=O)NC2CCN(c3cc(C(F)(F)F)nc(C)n3)CC2)c1OC | i
O=C(c1ccco1)N1CCCC(c2nn[nH]n2)C1 (centres undefined) | 22µM*
COc1cc(C2Nc3ccc(C)cc3[C@H]3OCCC[C@@H]23)cc(Br)c1O (some centres undefined) | i
CS(=O)(=O)N1CCC(OC2CCN(C(=O)Nc3ccc(Cl)cc3F)CC2)CC1 | i
O=C(COc1ccccc1)Nc1ccc(Cl)c(-c2nc3ccccc3o2)c1 | i
COCC(=O)Nc1nc2c(s1)C[C@@H]1[C@](C)(CO)[C@H](O)CC[C@@]1(C)[C@@H]2CC(=O)N1CCOCC1 | i
COc1ccc(CC(=O)NCC(=O)N2CCN(c3ccccn3)CC2)cc1 | 32µM*
OC1CCN(c2ccnc(N3CC[C@@H](c4ccc5c(c4)OCO5)[C@H](O)C3)n2)CC1 | i
CC(C)NC(=O)c1onc(-c2ccc(Cl)cc2)c1[C@H](C)O | i
O=C(Nc1ccc(F)c(Cl)c1)c1cc2n(n1)CC(c1ccc(Cl)cc1)OC2 (centres undefined) | 25µM*
O=C(N[C@@H]1CN(C(=O)Nc2ccccc2)CCC[C@H]1O)c1ccc(O)cc1 | i
COc1cccc(S(=O)(=O)N2CCC3(CC2)CC(N2CCOCC2)CCO3)c1 (centres undefined) | i
CCCC(C(=O)Nc1nc2ccc(OC)cc2s1)c1ccccc1 (centres undefined) | i
O=C(CSCc1ccc(F)cc1Br)Nc1ccc2c(c1)OCCO2 | i
COc1ccc(C(=O)N2CC(Oc3ccccc3-c3nc(-c4ccccc4)no3)C2)cc1 | 25µM*
CCN(CC)c1cc(CCC(=O)NCCCN2CCN(C)CC2)ccn1 | 25µM*
CCn1c(-n2nc(C)cc2C)nc2c1c(=O)n(CC(=O)C(C)(C)C)c(=O)n2C | i
CCN(CC)c1cc(CCC(=O)O)ccn1 | i

Screening data (PubChem BioAssay)
